High-throughput results (PubChem)
Sampled rows, rich in hits. Any-hit rate of the full collection: about 32%.
PostGolgi ctrl = growth inhibition of yeast control strain, primary screen, counter-screen for post-Golgi transport modulator project | inhibition, % at 10 µM | 98,000 tested, 5% active | AID 738, 2007 | efflux-deficient yeast background strain, growth absorbance A615, 16 h
PostGolgi yeast = phenotypic screen on post-Golgi transport, primary screen; post-Golgi transport phenotypic cell assay; inhibition, % at 10 µM; 98,000 tested, 0.9% active; AID 739, 2007;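 note: yeast cells grown in 1536-well plates; yeast grown about 18 h at 30C before absorbance read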
CYP2C9 inhib = blockers of cytochrome P450 2C9 activity – biochemical, luminescence, ADME assay, primary screen. AID 777, 2007. 96,000 tested, 20% active. inhibition, % at 5 µM. CYP2C9 Supersomes, luciferin-H conversion;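 active = blocking of liver enzyme CYP2C9 beyond about 50% at 5 µM, limit read from the data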
CYP2C9 act = human CYP2C9 activators, primary screen, biochemical, luminescence | recombinant CYP2C9, luciferin-H conversion; active compounds read high; factor 1 = untreated enzyme, 0 = blocked | activation factor at 5 µM | 96,000 tested, 1.4% active | AID 1024, 2008;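 active = activation factor of 2 or more for CYP2C9 at a 5 µM dose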;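 note: 0 = sulfaphenazole-blocked wells and 1 = vehicle-only wells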
CYP2C19 activ = human CYP2C19 activators, primary screen, biochemical, luminescence. recombinant CYP2C19, luciferin-H EGE luminescence; active compounds read high; 0 = fully inhibited enzyme, 1 = untreated enzyme. activation factor at 5 µM. 96,000 tested, under 10 active. AID 1025, 2008;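 active = activation factor of at least 2 at 5 µM in the primary screen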;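 note: 0 = wells with 2.5 mM tranylcypromine and 1 = vehicle-only wells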
Target sequence (P33261 whole entry, looked up): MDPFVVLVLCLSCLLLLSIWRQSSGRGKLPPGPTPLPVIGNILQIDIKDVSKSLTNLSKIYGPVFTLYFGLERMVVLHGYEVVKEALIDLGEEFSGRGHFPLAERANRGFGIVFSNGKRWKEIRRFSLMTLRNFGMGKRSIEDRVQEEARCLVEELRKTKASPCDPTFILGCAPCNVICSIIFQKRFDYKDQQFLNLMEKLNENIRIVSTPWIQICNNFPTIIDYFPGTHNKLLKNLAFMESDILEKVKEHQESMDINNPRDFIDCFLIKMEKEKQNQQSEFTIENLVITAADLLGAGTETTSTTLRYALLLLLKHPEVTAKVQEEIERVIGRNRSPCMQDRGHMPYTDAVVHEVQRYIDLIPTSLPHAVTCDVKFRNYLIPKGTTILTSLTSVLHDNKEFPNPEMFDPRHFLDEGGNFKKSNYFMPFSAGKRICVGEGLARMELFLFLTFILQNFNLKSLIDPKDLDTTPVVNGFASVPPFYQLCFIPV
CYP2C19 inhib = blockers of cytochrome P450 2C19 activity – biochemical, luminescence, ADME assay, primary screen; CYP2C19 Supersomes, luciferin-H EGE luminescence, 30 min; P33261; 96,000 tested, 21% active; inhibition, % at 5 µM;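 active = CYP2C19 inhibition above a set limit at 5 µM in the primary screen, cut at about 50% in these data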;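 note: plate controls were negative control wells for no effect and 2.5 mM tranylcypromine positive control for full effect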
* marks the source's active call; other numbers are inactive results; . = no result given. Cut-off read from the data, not from the text of the source, unless noted: active = inhibition above about 30%; inactive = the rest.

SMILES | PostGolgi ctrl | PostGolgi yeast | CYP2C9 inhib | CYP2C9 act | CYP2C19 activ | CYP2C19 inhib
O=C(Cn1cccc1C(=O)c1ccccc1)NCc1ccc2c(c1)OCO2 | 14 | 6 | 34 | 0.7 | 0.5 | 55*
O=C(c1cncc(Br)c1)N1CCN(c2ccc(N3CCOCC3)nn2)CC1 | 6 | 3 | 11 | 0.9 | 1 | -3
COC(=O)C1(C(O)C(=O)c2ccc(C)cc2C)CCCCC1 (centres undefined) | -2 | 1 | 37 | 0.6 | 0.4 | 64*
CC1=C(C#N)C(Nc2cc(C)ccn2)(C(F)(F)F)C(=O)N1 (centres undefined) | 3 | 15 | 26 | 0.7 | 0.2 | 76*
Cc1cc(C)n(CC(O)Cn2c3ccc(Cl)cc3c3cc(Cl)ccc32)c(=O)n1 (centres undefined) | 99* | 99* | 95* | 0.1 | 0.4 | 58*
O=C(C1CCN(S(=O)(=O)c2cccnc2)CC1)N1CCN(c2cccc(Cl)c2)CC1 | 3 | 7 | -13 | 1.1 | 0.6 | 42
O=C(c1ccc(S(=O)(=O)N2CCCCC2)cc1)N1CCCc2ccccc21 | 23 | 5 | 76* | 0.2 | 0.7 | 27
Cc1ccc(C)c(-c2cc(C(=O)NCc3cccs3)c3ccccc3n2)c1 | 9 | -16 | 52* | 0.5 | 0.7 | 29
O=C(CSc1ccc2c(c1)OCCO2)NCC1CCCO1 (centres undefined) | 6 | 8 | 2 | 1 | 0.8 | 24
COc1ccc(C2=CC(c3ccc(C)cc3)n3nnnc3N2)cc1 (centres undefined) | 16 | -3 | 86* | 0.1 | 0.3 | 75*
Cc1ccc(-c2nn(-c3cc(Cl)ccc3[N+](=O)[O-])c(=O)c3ccccc23)cc1 | 37* | -1 | 31 | 0.7 | 0.5 | 51*
Cc1ccc(NC(=O)CSCC(=O)N2c3ccccc3CCc3ccccc32)cc1 | 24 | -4 | 63* | 0.4 | 0.5 | 54*
COC(=O)CCCc1nc2ccccc2s1 | 6 | 1 | 24 | 0.8 | 0.6 | 38
COc1cc(C(c2nnnn2C(C)(C)C)N2CCN(c3nc4ccccc4s3)CC2)ccc1O (centres undefined) | 7 | 0 | 97* | 0 | 0.4 | 61*
O=C(O)Cn1c(C(F)(F)F)nc2ccccc21 | 3 | 1 | -7 | 1.1 | 1 | -4
CCOc1ccc(NCC(=O)Nc2ccc(C)cc2C)cc1 | 6 | 5 | 8 | 0.9 | 0.9 | 11
CC1(C)CC(=O)C2=C(C1)N(c1ccccc1)C(N)=C(C#N)C2c1ccsc1 (centres undefined) | 4 | -4 | 75* | 0.2 | 0.3 | 68*
Cc1ccc(Oc2ccc(NC(=O)c3ccco3)cc2)cc1 | 11 | 1 | 59* | 0.4 | 0.4 | 56*
O=C(CSc1nnc(-c2ccccc2)o1)N1CCc2ccccc2C1 | 6 | 17 | 12 | 0.9 | 0.9 | 13
CCOC(=O)c1c(-c2ccccc2)csc1NC(=O)c1nn(CC)cc1Br | 10 | 1 | 10 | 0.9 | 0.9 | 10
CCCn1c2c(c(O)c(C(=O)Nc3ccccc3)c1=O)CCCC2 | 16 | 3 | 76* | 0.2 | 0.9 | 13
CCc1nnc(NC(=O)CSc2nnc(Cc3cccn3C)n2CCOC)s1 | 2 | 0 | . | . | . | .
CC1(C)CC(=O)c2cn3nc(C(F)(F)F)nc3nc2C1 | 17 | 3 | 15 | 0.8 | 0.4 | 56*
O=C1CN(C(=O)c2ccco2)C(c2ccccc2)c2cc(Cl)ccc2N1 (centres undefined) | 5 | 6 | 71* | 0.3 | 0.4 | 59*
CCCCn1nnnc1NCc1cc(OC)c(OC)cc1OC | -10 | -7 | 32 | 0.7 | 0.4 | 61*
CC1(C)CC(=O)C2=C(C1)OC(N)=C(C#N)C2c1ccsc1 (centres undefined) | 29 | 9 | 32 | 0.7 | 0.4 | 63*
Cc1cc(Cl)ccc1OCC(=O)Nc1ccccc1CO | 30 | -3 | 25 | 0.7 | 0.4 | 58*
CCCCn1c(SCC(=O)Nc2nnc(C)s2)nc2c1c(=O)n(C)c(=O)n2C | -5 | 8 | 15 | 0.8 | 0.9 | 8
COn1c(SCC(N)=O)nc2ccccc2c1=O | 2 | 22 | 13 | 0.9 | 0.8 | 16
NC(=O)CSc1ncnc2c1oc1ccccc12 | 13 | -15 | 5 | 1 | 1 | -1
